# High-throughput results deposited in PubChem BioAssay by National Center for Advancing Translational Sciences (NCATS).
# The list is not random: actives were taken first. Their share in the collection is about 7.4%.
# SMN2 splice up – enhancers of SMN2 splice variant expression | HEK293 SMN2-luciferase splicing reporter, luminescence, 30-36 h | Potency, µM (series often up to 46.1 µM), without a hit: at the top dose activity change, positive = activation, most hits filed as activators | hit rate 2.8% among 210,000; note: % of control where 0% means no effect; nearly all actives have a fitted effect of over 55% in size
#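 HEK293 cells carry an SMN2 […]–luciferase reporter in which exon 7 inclusion puts luciferase in frame. Cells were plated 10-12 h before compound addition, then incubated 30-36 h at 37C. ONE-Glo luminescence was read; sodium butyrate at 4.5 mM final served as control.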
# KinaseGlo FLuc – Kinase-Glo luciferase inhibition (counter-screen); Q27757; Kinase-Glo luciferase, ATP luminescence, 8 min; Potency, µM (doses to about 38.3 µM), without a hit: at the top dose activity change, negative = inhibition, most hits filed as inhibitors; hit rate 0.28% among 200,000; note: % is set by controls: 0 for no effect and ±100 for the full control effect; nearly all actives have a fitted effect of over 60% in size
#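 Compounds were added to a substrate mix at pH 7.2 (50 mM imidazole, 10 uM ATP, within the enzyme's linear range), followed by Kinase-Glo detection reagent; luminescence was measured after 8 minutes at ambient temperature.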
# NPC1 prom act – activates the NPC1 promoter | hit rate 2.4% among 320,000 | Potency, µM (series often up to 9.22 µM), for the others: top-dose activation, usual class: activators | Huh7 NPC1 promoter luciferase reporter, 24 h; note: % of control where 0% means no effect; nearly all actives have a fitted effect of over 60% in size
#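 Luminescence read-out of NPC1 promoter-driven luciferase in stably transfected Huh7 cells; compounds delivered in DMSO and left 24 h at 37C, 5% CO2, qHTS titration format.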
# ELG1 genotox – induces genotoxicity in HEK293T cells with luciferase-tagged ELG1. HEK293T ELG1-luciferase reporter, luminescence, 16 h. hit rate 1.3% among 330,000. Potency, µM (highest dose often 46 µM), without a hit: at the top dose activity change, positive = activation, actives largely listed as activators; note: % of control where 0% means no effect; nearly all actives have a fitted effect of over 60% in size
#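 Luminescence read-out: rising ELG1-luciferase signal, reflecting elevated ELG1 protein under genetic stress, flags genotoxic compounds. Cells were treated for 16 hr at 37 °C before ONE-Glo detection.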
# Rab9 prom act – activates the Rab9 promoter. Potency, µM (series often up to 9.22 µM), for the others: at the highest dose activation, negative = inhibition, usual class: activators. AID 485297. hit rate 2.8% among 320,000. Huh7 Rab9 promoter-luciferase reporter, luminescence, 24 h; note: % of control where 0% means no effect; nearly all actives have a fitted effect of over 60% in size
#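 Luminescence from Amplite-detected luciferase (10 minutes, ambient) reports Rab9 promoter activation. Before that, stable Rab9-luciferase Huh7 cells (1500/well, reduced-serum OP-MEM I plus 10% FBS) were exposed to compound for 24 hours at 37C.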
# FLuc modulator – firefly luciferase modulation, counter-screen for miR-21 project; AID 588342; Potency, µM (highest dose often 57.5 µM), for the others: top-dose activity change, negative = inhibition, actives largely listed as inhibitors; purified FLuc, Km substrates, luminescence inhibition; hit rate 6.9% among 360,000;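 note: plate controls were vehicle for no effect and reference inhibitor for full effect; nearly all actives have a fitted effect of over 55% in size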
# Target sequence (P08659 whole entry, looked up): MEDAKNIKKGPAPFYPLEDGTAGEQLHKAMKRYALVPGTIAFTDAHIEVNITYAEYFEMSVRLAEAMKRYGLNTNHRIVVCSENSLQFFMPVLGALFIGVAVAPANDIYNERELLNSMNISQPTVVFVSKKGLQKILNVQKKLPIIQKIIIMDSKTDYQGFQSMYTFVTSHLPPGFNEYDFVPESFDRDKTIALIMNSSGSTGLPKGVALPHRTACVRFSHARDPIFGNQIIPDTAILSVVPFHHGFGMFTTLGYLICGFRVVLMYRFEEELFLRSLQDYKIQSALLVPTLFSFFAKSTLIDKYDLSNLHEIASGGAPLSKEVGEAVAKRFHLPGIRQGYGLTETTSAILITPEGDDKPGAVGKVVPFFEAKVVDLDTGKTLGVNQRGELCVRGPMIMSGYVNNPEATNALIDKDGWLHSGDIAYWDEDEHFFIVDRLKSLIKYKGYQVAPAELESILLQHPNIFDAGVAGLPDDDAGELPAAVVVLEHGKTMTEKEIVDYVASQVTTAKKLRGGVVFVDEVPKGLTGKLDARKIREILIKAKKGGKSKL
#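 Biochemical qHTS of compounds, final roughly 60 µM downward over six points, against 10 nM purified firefly luciferase using Km concentrations of substrates (10 uM D-luciferin, 10 uM ATP) in Tris acetate pH 7.5 buffer; luminescence output.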
# * marks the source's active call; other numbers are inactive results; ? = inconclusive; · = no result given; [ ] = dose if it differs, or a comment. Calls come from the whole dose curve; as a rule, active = well fitted curve in the direction sought with a large enough effect; inconclusive = small, poorly fitted or top-dose-only effect, or another doubt; inactive = no such curve, though single readings can be large; an effect the other way counts as inactive or inconclusive. Potency is the fitted concentration of half-maximal effect.
SMILES,SMN2 splice up,KinaseGlo FLuc,NPC1 prom act,ELG1 genotox,Rab9 prom act,FLuc modulator
CC(C)NC(=O)/C(C#N)=C/c1ccc2c(c1)OCCO2,2%,0%,-2%,23%,4%,9.5µM*
O=C(/C=C/c1ccccc1)N1CCN(Cc2cc(=O)n3nc(-c4ccccc4Cl)sc3n2)CC1,·,·,·,·,·,-13%
CCOC(=O)c1sc2ccccc2c1OC(=O)c1ccccc1,11%,-2%,2%,-13%,-1%,-2%
COc1ccc(C(=O)O/N=C(\N)c2ccc(Br)cc2)cc1,·,·,?,16%,?,3µM*
CCc1nnc(NS(=O)(=O)c2ccc(NC(=O)OC)cc2)s1,-1%,3%,-1%,3%,-8%,4%
CSC(C(=O)c1cc2ccccc2o1)c1ccccc1 (stereo not drawn),·,·,?,9%,3.2µM*,?
O=C(Nc1ccccc1)c1c(F)cccc1F,-2%,-9%,18%,11%,-6%,-16%
Cc1ccc(-c2nc3cc(Cl)ccc3o2)cc1NC(=O)c1cc([N+](=O)[O-])ccc1N1CCOCC1,-5%,·,·,·,·,?
COc1ccc(-c2noc(C3CCCN(C(=O)c4ccccc4)C3)n2)cc1 (stereo not drawn),·,·,0%,0%,-5%,19µM*
COc1ccccc1/C=N/NC(=O)c1ccc(Br)cc1,7%,0%,-3%,-5%,1%,13µM*
CC(C)CNC(=O)[C@H]1N2C(=O)c3ccccc3C2SC1(C)C (stereo partly drawn),·,·,0%,0%,-4%,2%
COC(=O)c1cnn(-c2nc(-c3ccccc3)cs2)c1N,·,·,?,?,?,2.7µM*
O=C(NCCc1csc(-c2cccnc2)n1)c1ccc(Cl)cc1,·,·,-2%,-3%,-1%,9.5µM*
Nc1nc2ccc(C(=O)Nc3ccccc3)cc2s1,·,·,3.5µM*,?,3.2µM*,19µM*
Cc1ccc(OC(=O)c2ccc3c(=O)n4c(nc3c2)CCC4)cc1,·,·,-8%,6%,-7%,6µM*
Oc1c(C=NCc2ccccc2)sc2ccccc12,2%,1%,?,?,2.8µM*,11µM*
O=C(COC(=O)Cc1ccccc1[N+](=O)[O-])NNC(=O)c1ccc([N+](=O)[O-])cc1,·,·,-5%,2%,-1%,-2%
CC(=O)Oc1ccc2nc(/C=C/c3ccc(C=O)cc3)oc(=O)c2c1,·,·,-4%,3%,-2%,?
CC(=O)NC(=S)Nc1ccc(-c2nc3ccc(C)cc3s2)cc1,13µM*,-5%,0.45µM*,?,0.45µM*,2.1µM*
CCN(CC)C(=O)CSc1nnc2ccc3ccccc3n12,·,·,·,·,·,-11%
O=C(CSc1nnc(-c2ccco2)o1)c1ccccc1,6%,-3%,?,8%,?,?
CC(C)N(C(=O)Cn1cc(S(=O)(=O)Cc2ccc(Cl)cc2)c2ccccc21)C(C)C,·,·,·,·,·,-1%
Cc1cccc(C(=O)N/N=C/c2ccccn2)c1,2µM*,-2%,?,?,3.5µM*,19µM*
Cc1ccccc1NS(=O)(=O)c1ccc2c3c(cccc13)C(=O)N2C,·,·,-5%,21µM*,0%,2%
Cc1ccc(NC(=O)C(Nc2cccc(C)c2)c2ccccc2)cc1 (stereo not drawn),-8%,-2%,2%,-3%,9%,?
SMILES,SMN2 splice up,KinaseGlo FLuc,NPC1 prom act,ELG1 genotox,Rab9 prom act,FLuc modulator
COc1ccc(OC(C)c2nc3ccccc3[nH]2)cc1 (stereo not drawn),·,·,·,·,·,-2%
Cc1ccc(CN2CCNC(=O)C2CC(=O)N2CCN(c3ncccn3)CC2)o1 (stereo not drawn),-1%,0%,-6%,-1%,6%,1%
NS(=O)(=O)c1cc(C(=O)N2CCNC(=O)C2)ccc1Cl,·,·,6%,3%,0%,-1%
Cc1oc(-c2ccc(-c3ccccc3)cc2)nc1CN1CCN(CC(=O)N(C)C)CC1,·,-3%,?,?,?,5.4µM*
Cc1ccc(COc2cccc3cc(-c4noc(-c5ccc(C)cc5)n4)c(=O)oc23)cc1,8%,·,·,·,·,0%
CCOC(=O)/C(C#N)=C/c1ccc(OC)c(OC)c1,·,4%,-4%,-1%,-1%,2%[2.3 µM]
C=CCSc1ncnc2c1oc1nc3c(cc12)COC(C)(C)C3,·,·,?,?,?,13µM*
C[N+](C)(C)CC(=O)N1CCN(c2ccc3ccccc3n2)CC1,·,·,0%,0%,-1%,1%
O=C(Nc1ccc(OC(F)(F)F)cc1)NC1COc2ccccc2C1 (stereo not drawn),·,·,·,·,·,-4%
Nc1ccc2oc(-c3cc(Br)ccc3Cl)nc2c1,12%,-6%,-1%,?,3%,?
CCNc1ncc2nc(CCc3ccccc3)c(=O)n(C)c2n1,13µM*,-2%,·,·,·,·
N/C(=N\OC(=O)Cc1ccccc1)c1cccnc1,-12%,0%,-4%,3%,-4%,-2%
CC(=O)Nc1ccc(Nc2nc3ccccc3n3cnnc23)cc1,·,·,-3%,5%,1%,?
CCC(C)S(=O)(=O)c1oc(-c2ccc(F)cc2)nc1S(=O)(=O)c1ccc(F)cc1 (stereo not drawn),-94%,·,·,·,·,3%
Cc1ccc(C)c(OCc2nc3ccccc3[nH]2)c1,?,-5%,?,16%,?,15µM*
Cc1ccc(S(=O)(=O)c2nc(-c3ccco3)oc2SCc2ccc(F)cc2)cc1,1%,·,·,·,·,-13%
CC(=O)N1CCN(c2ccc(NC(=O)c3cc4ccccc4o3)cc2)CC1,·,·,0%,-1%,3%,?
CCOC(=O)CSc1nc2nc(C)cc(C)n2n1,8%,2%,-5%,-5%,2%,0%
Cc1cnc(NC(=O)CCc2ccccc2)s1,·,·,-14%,?,9%,?
Cc1cc(/C=C2/NC(=O)NC2=O)c(C)n1-c1ccc(C#N)cc1,-17%,1%,-3%,2%,1%,0%
COc1ccc(NC(=O)CSc2nnnn2-c2ccc(OC)cc2)cc1,-3%,-4%,8%,2%,-2%,0%
CC(=O)Nc1ccc(NC(=O)Nc2ccc(C)c(C)c2)cc1,7%,-4%,-1%,?,15%,-2%
Cc1ccc(NC(=O)/C(=C\c2ccco2)NC(=O)c2ccco2)cc1,·,·,1%,5%,-9%,-17%
O=C(O)c1cc(NC(=O)c2ccc3c(c2)C(=O)N(Cc2cccnc2)C3=O)cc(C(=O)O)c1,·,·,3%,2%,2%,1%
Cc1nc2ccc(NC(=O)c3ccc([N+](=O)[O-])cc3)cc2s1,-14%,3%,11%,8%,13%,-2%
CC1CCCN(c2ncnc3c2cnn3-c2ccc(F)cc2)C1 (stereo not drawn),·,·,·,·,·,0.17µM*
